Assay results taken from PubChem BioAssay (NCI).
Compounds without any hit were thinned out: in the full panel of roughly 79,000, 15% have a hit. Calls of active or inactive are those of the source. Rule as the data show it: active = growth inhibition above about 70%; inactive = the rest.

Tests used:
[1] = NCI Yeast Anticancer Drug Screen. Data for the rad50 strain (AID 155);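 also: 0% = growth of vehicle-only cultures of the same strain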; conditions: S. cerevisiae rad50 strain growth inhibition; at 50.0 µM; active compounds read high
Outline: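 A DNA repair-deficient yeast mutant serves as the test organism; compound-induced growth inhibition is calculated against vehicle-treated cells.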

[2] = NCI Yeast Anticancer Drug Screen. Data for the mec2-1 strain (AID 157); conditions: S. cerevisiae mec2-1 strain, at 50.0 µM, active compounds read high
Outline: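 mec2-1 yeast strain, carrying an alteration in DNA damage repair or cell cycle control, was exposed to compounds; growth inhibition was measured relative to vehicle-treated controls.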

[3] = NCI Yeast Anticancer Drug Screen. Data for the sgs1 mgt1 strain (AID 161);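 also: 0% = growth of cultures given vehicle only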; conditions: S. cerevisiae sgs1 mgt1 strain, at 50.0 µM, active compounds read high
Outline: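 Compounds are added to genetically altered yeast, and growth is compared with cultures given vehicle alone to give percent inhibition.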

[4] = NCI Yeast Anticancer Drug Screen. Data for the cln2 rad14 strain (AID 165);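 also: 0% = growth equal to vehicle treated cultures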; conditions: S. cerevisiae cln2 rad14 strain, at 50.0 µM, active compounds read high
Outline: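 Yeast carrying cln2 and rad14 alterations (cell cycle control and DNA damage repair) were exposed to compounds. Growth inhibition was measured against vehicle-treated controls.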

[5] = NCI Yeast Anticancer Drug Screen. Data for the bub3 strain (AID 167); conditions: S. cerevisiae bub3 mutant strain, at 50.0 µM, active compounds read high
Outline: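 Inhibition values come from growth of compound-treated mutant yeast normalised to vehicle-treated controls.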

[6] = NCI Yeast Anticancer Drug Screen. Data for the mlh1 rad18 strain (AID 175); conditions: S. cerevisiae mlh1 rad18 strain growth inhibition; at 50.0 µM; active compounds read high
Outline: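 Growth inhibition of the yeast strain was measured after compound exposure and expressed relative to vehicle-treated controls. The strain carries defined defects in DNA damage repair.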

Measured: growth inhibition

Cc1ccc(S(=O)(=O)N2CC(CCl)N(S(=O)(=O)c3ccc(C)cc3)CC2CCl)cc1 (stereo unspecified)
inactive: [1] 28.5% | [2] 7.45% | [3] 20.6% | [4] 10.4% | [5] 4.35% | [6] 20.9%

CC1(C)C(c2ccccc2)C12CCC1(C2=O)C(c2ccccc2)C1(C)C (stereo unspecified)
inactive: [1] -41.8% | [2] -27.8% | [3] -36% | [4] -6.8% | [5] -16.9% | [6] -52.4%

O=C(N=Nc1c(O)[nH]c2ccccc12)c1ccncc1
inactive: [1] -10.8% | [2] 2.15% | [3] -9.25% | [4] -19.4% | [5] -7.4% | [6] 11.1%

COCn1c(C(=O)c2ccc(OC)cc2)cc2ccccc21
inactive: [1] 7.45% | [2] 11.8% | [3] -3.9% | [4] -11.5% | [5] 16.1% | [6] 23.4%

O=C(O)c1cnc(Cl)c(Br)c1
inactive: [1] -12.1% | [2] -3.35% | [3] 6.7% | [4] -17.9% | [5] -27.1% | [6] 2.5%

O=C1CC(c2ccccc2)NCN1 (stereo unspecified)
inactive: [1] 3.95% | [2] 1% | [3] 7.1% | [4] 2.2% | [5] -2.4% | [6] 8.3%

O=C(O)c1c[n+]([O-])ccc1Cl
inactive: [1] 12.8% | [2] -0.9% | [3] -8% | [4] -42% | [5] -8.2% | [6] 27.1%

CN(C)CCC(c1ccccc1)C(CO)c1ccccc1 (stereo unspecified)
inactive: [1] -24.6% | [2] 8.75% | [3] 9.9% | [4] 7.65% | [5] -2.1% | [6] 12.7%

CCNCCCCNCC
inactive: [1] 4.25% | [2] -14.9% | [3] -18.6% | [4] 8.1% | [5] -3.85% | [6] 2.3%

CNC(=S)n1ncnc1N
inactive: [1] 11% | [2] -5.95% | [3] -2.9% | [4] -17.8% | [5] -3.75% | [6] 8.25%

CCCCCCCCCCCCOc1ccc(Sc2ccc([N+](=O)[O-])cc2)cc1
inactive: [1] 30.2% | [2] 2.55% | [3] 35.1% | [4] -34.3% | [5] 5.1% | [6] 25.8%

C#CCN1CCCC1
inactive: [1] -9.4% | [2] -4.35% | [3] -11% | [4] 22.1% | [5] 27.7% | [6] 10.2%

CC1(C)OC2C(CNS(C)(=O)=O)OC(n3cnc4c(N)ncnc43)C2O1 (stereo unspecified)
inactive: [1] -3.05% | [2] -4.55% | [3] -12.1% | [4] -4.75% | [5] 7.45% | [6] -13.2%

Cn1c(N)c(-n2[nH]c(=O)n(-c3ccccc3)c2=O)c(=O)n(C)c1=O
inactive: [1] -20.6% | [2] 15.3% | [3] -3.25% | [4] -14.8% | [5] 14.6% | [6] 18.1%

COc1cc([N+](=O)[O-])ccc1P(=O)(O)O
inactive: [1] 2% | [2] -5.65% | [3] -1.4% | [4] -4.35% | [5] -9.95% | [6] 14.1%

O=c1c2n(c(=O)c3n1CCC=3)CCC=2
inactive: [1] -2.5% | [2] -13.5% | [3] -0.6% | [4] -25.1% | [5] -6.85% | [6] 9.35%

NNc1nc(N2CCOCC2)c2[nH]cnc2n1
inactive: [1] -1.3% | [2] -5.45% | [3] 14.2% | [4] 4.5% | [5] -9.9% | [6] 4.75%

O=[N+]([O-])c1ccc(-c2cc[cH-]c2)cc1.[Fe+2].c1cc[cH-]c1
inactive: [1] -4.4% | [2] 14.2% | [3] 13.8% | [4] 3.4% | [5] 17.8% | [6] -0.75%

N#CC(C#N)=C(C#N)Nc1ccc(F)cc1
inactive: [1] 1% | [2] -10.4% | [3] -16.6% | [4] -6.5% | [5] -13.4% | [6] -0.4%

O=C1CCCC2=C1CC1=C(CCCC1=O)N2c1ccccc1C(=O)O
inactive: [1] -25.2% | [2] -20.8% | [3] -23.8% | [4] -5% | [5] -21.9% | [6] -36.3%

O=C1OC2C(O)C3CC1C2O3 (stereo unspecified)
inactive: [1] -8.15% | [2] -6.05% | [3] -5.5% | [4] -6.85% | [5] -2.25% | [6] 0.45%

CC(CC#N)=C(c1ccccc1)c1ccccc1
inactive: [1] 17.4% | [2] 18.9% | [3] 14% | [4] 16% | [5] -12.8% | [6] -5.05%

CCOP(=O)(OCC)/C(=C\n1ccc(=O)[nH]c1=S)C(=O)OC
inactive: [1] -54.8% | [2] -54% | [3] -27.4% | [4] -8.6% | [5] -28% | [6] -53.5%

CC1(CCN2CCCC2)NC(=O)NC1=O (stereo unspecified)
inactive: [1] 15.9% | [2] -20.3% | [3] -5.25% | [4] 1.05% | [5] 3.4% | [6] 10.9%

CS(=O)(=O)OC1CCCCC1OS(C)(=O)=O (stereo unspecified)
inactive: [1] 3.15% | [2] 8.25% | [3] 22.2% | [4] -1.85% | [5] 7.55% | [6] 9.15%

CCN(CC)CCCC(C)Nc1c2ccc(Cl)cc2nc2c(Cl)cc(Cl)cc12 (stereo unspecified)
inactive: [1] -8.55% | [2] 4.75% | [3] 2.5% | [4] 23.6% | [5] 28.3% | [6] -8.85%

Cc1ccc(S(=O)(=O)N2CCN(C=S)CC2)cc1
inactive: [1] 22.4% | [2] -30.8% | [3] 14.2% | [4] 3.9% | [5] 23.2% | [6] 26.9%

CC(C)OC(=O)Oc1ccc(Cl)cc1
inactive: [1] 6.05% | [2] -13.1% | [3] 7.4% | [4] -46.1% | [5] -11.8% | [6] 9.8%

CN(C)C(=O)c1ccccc1
inactive: [1] 29.6% | [2] 6.25% | [3] -0.35% | [4] 13.9% | [5] -9.25% | [6] 1.55%

Nc1ccc(OCC(O)CN2CCN(c3ccccc3)CC2)cc1 (stereo unspecified)
inactive: [1] 7.45% | [2] 4.15% | [3] 6.65% | [4] -3.85% | [5] 10.6% | [6] 4.1%

CCCC(O)(c1ccccc1)c1ccccc1
inactive: [1] 5.4% | [2] 2.95% | [3] -2.95% | [4] -6.4% | [5] -4.5% | [6] 4.5%

CCN(CC)CCC1(C(N)=O)Cc2ccccc2N(CC)c2ccccc21 (stereo unspecified)
inactive: [1] 13.6% | [2] 10.6% | [3] 8.7% | [4] -2.6% | [5] 6.4% | [6] 1.85%

O=[N+]([O-])c1ccc(/C=N\N=P(c2ccccc2)(c2ccccc2)c2ccccc2)cc1
inactive: [1] -6.25% | [2] 3.25% | [3] 12.8% | [4] 1.9% | [5] -4.65% | [6] -3.85%

Cc1oc2cc(O)ccc2c(=O)c1-c1ccccc1Br
inactive: [1] 9.85% | [2] 24.9% | [3] 17.4% | [4] -24.6% | [5] 15.9% | [6] 27.4%

CCc1cc2c(cc1C(=O)/C=C\c1ccco1)C(C)(C)CCC2(C)C
active: [1] 97.2% | [2] 98.2% | [3] 97.5% | [4] 96.8% | [5] 97.7% | [6] 97.8%

C=C1C(=O)O[C@H]2[C@H]1[C@@H](OC(=O)C=C(C)C)CC1=C[C@@H](C[C@@]3(C)O[C@@H]23)OC1=O
inactive: [1] -7.45% | [2] -7.55% | [3] 7.4% | [4] 9.85% | [5] -2.6% | [6] 7.85%

CCCCN(CCCC)CCCNC(=S)Nc1ccccc1
inactive: [1] -3.25% | [2] 24.2% | [3] 38.1% | [4] -7.25% | [5] 3.25% | [6] 36.4%

NC(=O)Cc1c[nH]c2ccccc12
inactive: [1] 39.7% | [2] -3.95% | [3] 14.3% | [4] -37.2% | [5] 33.4% | [6] 48.6%

Cc1ccsc1/C=N/Nc1cc(C)c2ccccc2n1
inactive: [1] 41.4% | [2] -6.25% | [3] 40% | [4] 35.8% | [5] 26.6% | [6] 16.2%

Cc1csc(=S)n1C
inactive: [1] -15.2% | [2] -3.2% | [3] -17.6% | [4] -5.8% | [5] -12% | [6] 0.4%

CC(=O)Oc1ccccc1-c1cc2ccccc2oc1=O
inactive: [1] -20.2% | [2] 20.8% | [3] 0.85% | [4] 5.15% | [5] 38.8% | [6] 11.8%
